Screening data: PubChem BioAssay, National Center for Advancing Translational Sciences (NCATS)
Most compounds without a hit are left out; they make up all but 2.5% or so of the library.
Cruzain Triton: inhibitors of Trypanosoma cruzi cruzain with detergent; actives 0.43% (n = 200,000); AID 1478; Potency, µM, inactives show max response, negative = inhibition, actives largely listed as inhibitors; purified cruzain, Z-FR-AMC fluorescence, 0.01% Triton; P25779;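 note: plate controls were neutral wells for no effect and buffer without enzyme for full effect; nearly all actives have a fitted effect of over 40% in size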
Target sequence (P25779 123-467 limits assumed): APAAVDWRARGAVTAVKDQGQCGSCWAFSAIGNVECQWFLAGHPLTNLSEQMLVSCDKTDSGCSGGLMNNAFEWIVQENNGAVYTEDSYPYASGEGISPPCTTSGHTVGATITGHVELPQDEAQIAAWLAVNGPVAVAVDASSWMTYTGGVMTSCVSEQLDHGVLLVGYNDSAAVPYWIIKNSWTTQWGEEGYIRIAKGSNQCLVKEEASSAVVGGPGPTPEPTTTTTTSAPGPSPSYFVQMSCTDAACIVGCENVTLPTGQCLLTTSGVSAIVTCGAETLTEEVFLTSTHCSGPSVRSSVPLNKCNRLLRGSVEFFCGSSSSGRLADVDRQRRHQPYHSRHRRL
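Steps: dispense cruzain (1.5 nM final) in acetate buffer pH 5.5 with DTT and 0.01% Triton X-100; pin-transfer compounds; incubate 15 min RT; add Z-FR-AMC (2 uM final); read fluorescence every 30 s, using the 60 s intensity change.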
Cruzain noTriton: inhibitors of Trypanosoma cruzi cruzain without detergent. P25779. purified cruzain, Z-FR-AMC fluorescence, no detergent. Potency, µM, for inactives: max response, negative = inhibition, usual class: inhibitors. actives 2.3% (n = 200,000);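 note: plate controls were enzyme without inhibitor for no effect and buffer without enzyme for full effect; nearly all actives have a fitted effect of over 40% in size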
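Purified cruzain at 1.5 nM, pre-incubated 15 min with compound at room temperature in 100 mM sodium acetate pH 5.5, 5 mM DTT, 0.00005% Triton X-100. Reaction started with 2 uM Z-FR-AMC; AMC fluorescence increase over 60 s gives rate.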
Active calls of the source: *; ? = inconclusive. Calls come from the whole dose curve; as a rule, active = well fitted curve in the direction sought with a large enough effect; inconclusive = small, poorly fitted or top-dose-only effect, or another doubt; inactive = no such curve, though single readings can be large; an effect the other way counts as inactive or inconclusive. Potency is the fitted concentration of half-maximal effect.

SMILES	Cruzain Triton	Cruzain noTriton
CN(C)c1ccc(C(CNS(=O)(=O)c2ccc(F)cc2)c2c[nH]c3ccccc23)cc1 (stereo unspecified)	-10%	32µM*
CCCOc1cccc(C2c3c(oc4cc(C)c(C)cc4c3=O)C(=O)N2CCCN2CCOCC2)c1 (stereo unspecified)	-4%	-1%
O=C(CNC(=O)/C(=C/c1ccccc1)NC(=O)c1ccc(Br)cc1)OCc1ccccc1	?	-20%
CC1=Nc2cc(C(=O)NCCc3ccccc3)ccc2Sc2c(C)ccc(C)c21	-4%	?
CCOC(=O)c1c(Nc2ccccc2)sc(/C=C2\C=Nc3ccccc32)c1O	5%	-27%
COc1cc2c(cc1OC)-c1cc(N3CCCc4ccccc43)nc(=O)n1CC2	-10%	20%
CC(C)(C)OC(=O)NCCCCC1=CC2=CC(=O)C(C)(OC(=O)CCc3ccccc3)C(=O)C2=CO1 (stereo unspecified)	1%	2%
Cc1cc(SCC(=O)N2CCC(c3noc4ccc(F)cc34)CC2)nc2ccccc12	-2%	-13%
Cc1cccc(CCNc2ncnc3onc(-c4ccc(Cl)cc4)c23)c1	-6%	-11%
COc1ccc(-c2nc(=S)c3c([nH]2)Oc2ccc(C)cc2C3)cc1O	0%	10µM*
Cc1ccc(OCC(=O)NCC(=O)OCc2cc(=O)n3nc(C(C)C)sc3n2)cc1	-2%	1%
CCOC(=O)c1c(NC(=O)c2nc(S(C)(=O)=O)ncc2Cl)sc(C(C)=O)c1C	-3%	-21%
C=CCNc1sc(C(=O)c2ccc(Br)s2)c(N)c1C#N	-1%	16µM*
O=C(Nc1ncc(Cc2ccc(SC(F)F)cc2)s1)c1ccc(OC(F)F)cc1	-3%	20µM*
O=c1oc2ccccc2cc1-c1nc(-c2cccc(Cl)c2)cs1	0%	-1%
COc1cc(NC(=O)c2cccs2)c(C(=O)OCC(=O)c2cc(C)n(-c3ccccc3)c2C)cc1OC	-11%	3.2µM*
Cc1cccc(N2C(=O)NC(=O)/C(=C\c3cccn3-c3ccc(Cl)cc3)C2=O)c1	-2%	-29%
CCc1ccc(OCCSc2nc3ccccc3n2CC(=O)N2CCCCC2)cc1	-5%	14%
Cc1cccc(CCNC(=O)c2cc3c(s2)-c2c(C)cccc2OC3)c1	?	-27%
COc1cc(/C=N/Nc2nc(C)cc(C)n2)ccc1OC(=O)c1ccco1	-6%	6%
O=c1oc2ccccc2cc1-c1csc(Nc2nc3c(F)cccc3s2)n1	-3%	32µM*
CN(C)c1ccc(/C=C/C(=O)c2cccc(Br)c2)cc1	-2%	-4%
Cc1cc(S(=O)(=O)Nc2ccc(-c3ccc(N4CCCCC4)nn3)cc2)c(C)cc1Cl	-1%	-7%
O=C(Cn1cc(S(=O)(=O)c2ccccc2)c(=O)c2cc3c(cc21)OCO3)Nc1ccc(Cl)cc1	-7%	?
COc1ccc(/C=N/NC(=O)c2ccc(Cn3cc([N+](=O)[O-])cn3)o2)cc1O	-6%	-21%
SMILES	Cruzain Triton	Cruzain noTriton
COc1ccc(C2C(C(=O)Nc3ccccc3OC)=C(C)Nc3c(C(=O)Nc4ccccc4)cnn32)c(OC)c1 (stereo unspecified)	-8%	4%
Cc1sc2nc(CN3CCCC3)nc(N3CCN(S(=O)(=O)c4cccs4)CC3)c2c1C	0%	16µM*
CC(=O)Nc1cccc(Nc2nc3ccccc3n3c(C)nnc23)c1	-8%	3%
CCc1ccccc1NC(=O)CSc1ncccc1C(=O)O	0%	-4%
CC(=O)Nc1ccc(C2Sc3ccccc3NC3=C2C(=O)c2ccccc23)cc1 (stereo unspecified)	-9%	-5%
Cc1ccccc1NC(=S)/C(=C(\[O-])c1ccc(C)c([N+](=O)[O-])c1)[n+]1ccccc1	-20%	-22%
CC12CCC(C(=O)N(CSC(=S)N/N=C\c3ccccc3Cl)C1=O)C2(C)C (stereo unspecified)	3%	16µM*
COc1ccccc1NC(=O)CSC1=Nc2ccccc2C2=NC(CCC(=O)NCc3ccco3)C(=O)N12 (stereo unspecified)	0%	-2%
COc1cccc(C2C3=C(N=c4s/c(=C\c5cccc(O)c5)c(=O)n42)c2ccccc2CC3)c1OC (stereo unspecified)	0%	10µM*
COc1ccc(-c2cc(=O)oc3cc(OC(=O)C4CCCCC4)c(Cl)cc23)cc1	-5%	6.3µM*
O=C(COc1ccc2ccccc2c1)NCCNC(=O)COc1ccc2ccccc2c1	7%	25µM*
CCc1cccc(C)c1NC(=O)CSc1nc2ccc(N3C(=O)c4ccccc4C3=O)cc2s1	5%	?
CCOC(=O)c1cc(-c2ccccc2)n(-c2cccc(C(=O)Nc3ccc(OC)cc3)c2)c1C	-1%	25µM*
Cc1cc(/C=N/NC(N)=S)c(C)n1-c1ccc(Cl)cc1	28µM*	?
